Data from PubChem BioAssay (NCATS).
Unmarked numbers belong to inactive results. Results filed as inconclusive are left out. A call without a number means that no potency is given here. The source made the active and inactive calls. Unless noted, calls follow the shape of the dose curve; as a rule, active = well fitted curve in either direction with a large enough effect (not every such curve was filed as active); inconclusive = small, poorly fitted or top-dose-only effect, or another doubt; inactive = flat fitted curve, though single readings scatter.

What was measured:
[1] = AP1 Signaling Pathway (AID 357); conditions: ME-180 AP-1-bla reporter, EGF-induced, beta-lactamase ratio, 5 h; at 7.69 µM (top of the series) unless noted;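 also: ME-180 reporter cells stimulated with EGF at its EC50 level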
How it was run: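 A ratiometric CCF4 readout (405 nm excitation; 460 and 530 nm emission) quantified AP-1-driven beta-lactamase in ME-180 cells after 5 h with compound and EC50 EGF; AC50 values were derived for activators and inhibitors.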

[2] = target: Cytochrome P450 1A2 (Homo sapiens) (UniProt P05177); experiment: p450-cyp1a2 (AID 410; calls by dose curve; also: potency is read from the fitted curve at half-maximal effect)
Chain of Cytochrome P450 1A2 (Homo sapiens) (P05177 whole entry, looked up): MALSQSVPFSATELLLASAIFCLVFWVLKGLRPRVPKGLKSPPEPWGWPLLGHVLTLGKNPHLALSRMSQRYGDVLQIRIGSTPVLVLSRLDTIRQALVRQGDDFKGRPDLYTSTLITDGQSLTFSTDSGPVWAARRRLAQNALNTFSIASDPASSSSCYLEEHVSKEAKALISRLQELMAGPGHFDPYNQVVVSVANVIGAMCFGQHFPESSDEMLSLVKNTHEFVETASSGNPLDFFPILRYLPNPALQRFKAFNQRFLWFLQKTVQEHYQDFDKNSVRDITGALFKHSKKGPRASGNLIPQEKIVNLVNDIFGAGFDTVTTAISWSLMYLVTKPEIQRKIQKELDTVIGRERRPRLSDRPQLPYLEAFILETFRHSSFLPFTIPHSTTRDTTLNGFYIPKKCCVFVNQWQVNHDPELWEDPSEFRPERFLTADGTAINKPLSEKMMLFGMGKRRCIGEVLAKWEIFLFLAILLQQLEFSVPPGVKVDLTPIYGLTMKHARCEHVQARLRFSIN
How it was run: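 Luminescent demethylation readout: Luciferin-ME (100uM, equal to Km) turned over by 20nM CYP1A2 for 60 min at room temperature after NADPH regeneration addition, following 10 min compound preincubation. Normalization used 57 uM furafylline as full inhibition.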

[3] = NFAT Signaling Pathway (AID 444); conditions: Jurkat NFAT-bla M1, carbachol, beta-lactamase ratio, 5 h; at 7.69 µM (top of the series) unless noted;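 also: carbachol stimulus at about its EC50 of 1 µM final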
How it was run: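 Jurkat cells with NFAT-driven β-lactamase reporter and co-expressed M1 receptor, stimulated with carbachol (final 1 uM, ~EC50), compound titration, 5 h at 37 °C. CCF4 loaded 1 h at RT; 460/530 nm ratio gave %activity and AC50.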

[4] = Stat Signaling Pathway (AID 446); conditions: ME-180 (cervical carcinoma) SIE beta-lactamase reporter, IL-6 stimulated, 5 h; at 7.69 µM (top of the series) unless noted;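 also: ME-180 cervical cancer cells given 40 pM IL-6 alongside compound; SIE-controlled beta-lactamase reporter measured as 460/530 nm FRET emission ratio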
How it was run: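 Overnight-plated ME-180 cells bearing a STAT Inducible Element beta-lactamase reporter; 5 h co-exposure to compound and 40 pM IL-6; values normalized to 300 pM IL-6 and 125 nM JAK inhibitor controls.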

[5] = target: Glucocorticoid receptor (Homo sapiens) (UniProt P04150); experiment: GR-GFP Redistribution (AID 450;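 active = compounds whose dose series gives a full or clear partial fitted curve of increased nuclear translocation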; also: potency is read from the fitted curve at half-maximal effect); conditions: U2OS GR-GFP nuclear translocation, laser cytometry, 2 h
Chain of Glucocorticoid receptor (Homo sapiens) (P04150 whole entry, looked up, the tested form may be a part): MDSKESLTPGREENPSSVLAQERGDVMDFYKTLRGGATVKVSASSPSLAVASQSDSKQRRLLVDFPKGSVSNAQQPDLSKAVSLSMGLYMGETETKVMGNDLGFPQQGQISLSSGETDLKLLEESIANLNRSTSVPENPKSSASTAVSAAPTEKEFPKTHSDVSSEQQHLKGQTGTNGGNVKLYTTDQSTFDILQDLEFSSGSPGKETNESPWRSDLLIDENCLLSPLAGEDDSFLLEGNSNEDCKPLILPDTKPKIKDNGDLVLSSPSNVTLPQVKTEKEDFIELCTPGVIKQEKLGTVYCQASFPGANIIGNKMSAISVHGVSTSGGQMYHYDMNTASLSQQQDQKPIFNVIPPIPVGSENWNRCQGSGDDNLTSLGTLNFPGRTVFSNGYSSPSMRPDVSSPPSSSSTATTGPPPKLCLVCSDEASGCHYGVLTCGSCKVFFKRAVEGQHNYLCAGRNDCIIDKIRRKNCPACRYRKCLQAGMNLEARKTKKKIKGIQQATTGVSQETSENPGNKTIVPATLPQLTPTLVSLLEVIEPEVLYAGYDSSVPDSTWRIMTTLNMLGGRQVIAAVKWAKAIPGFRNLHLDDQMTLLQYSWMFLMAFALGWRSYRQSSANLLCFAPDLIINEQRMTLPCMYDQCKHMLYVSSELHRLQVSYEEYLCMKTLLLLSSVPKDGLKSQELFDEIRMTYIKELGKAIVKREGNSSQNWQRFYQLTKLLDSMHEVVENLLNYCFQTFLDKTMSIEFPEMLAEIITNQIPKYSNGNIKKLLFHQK

[6] = target: Glucocorticoid receptor (Homo sapiens) (UniProt P04150); experiment: GR-EFC Redistribution (AID 451; calls by dose curve; also: potency is read from the fitted curve at half-maximal effect); conditions: CHO-K1 GR-EFC translocation, beta-gal luminescence, 2 h
How it was run: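 CHO-K1 cells expressing nuclear EA and GR-ED fragments of b-gal; compounds titrated up to 46 uM final, 2 h at 37 C. GR nuclear translocation read as complemented b-gal luminescence after 1 h RT detection.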

[7] = target: Mitogen-activated protein kinase 10 (Mus musculus) (UniProt Q61831); experiment: JNK3 AlphaScreen Assay (AID 530);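 also: kinase came from lysate of stimulated human HepG2 cells; signal reports phosphorylation of biotinylated GST-cJun 1-79 at Ser73 with 10 µM ATP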
How it was run: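 Activity was read by AlphaScreen after JNK3-containing HepG2 lysate (cytokine pre-activated) phosphorylated biotinylated GST-cJun with 10 uM ATP at room temperature. Phospho-Ser73 cJun antibody with Protein-A acceptor beads provided detection.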

[8] = target: 3',5'-cyclic-AMP phosphodiesterase 4B (Homo sapiens) (UniProt Q07343); experiment: qHTS Assay for Inhibitors of PDE-IV (AID 607; active = well fitted activation curve with a large enough effect in the main read-out, with a control signal flat, not every such curve was filed as active)
Chain of 3',5'-cyclic-AMP phosphodiesterase 4B (Homo sapiens) (Q07343 whole entry, looked up): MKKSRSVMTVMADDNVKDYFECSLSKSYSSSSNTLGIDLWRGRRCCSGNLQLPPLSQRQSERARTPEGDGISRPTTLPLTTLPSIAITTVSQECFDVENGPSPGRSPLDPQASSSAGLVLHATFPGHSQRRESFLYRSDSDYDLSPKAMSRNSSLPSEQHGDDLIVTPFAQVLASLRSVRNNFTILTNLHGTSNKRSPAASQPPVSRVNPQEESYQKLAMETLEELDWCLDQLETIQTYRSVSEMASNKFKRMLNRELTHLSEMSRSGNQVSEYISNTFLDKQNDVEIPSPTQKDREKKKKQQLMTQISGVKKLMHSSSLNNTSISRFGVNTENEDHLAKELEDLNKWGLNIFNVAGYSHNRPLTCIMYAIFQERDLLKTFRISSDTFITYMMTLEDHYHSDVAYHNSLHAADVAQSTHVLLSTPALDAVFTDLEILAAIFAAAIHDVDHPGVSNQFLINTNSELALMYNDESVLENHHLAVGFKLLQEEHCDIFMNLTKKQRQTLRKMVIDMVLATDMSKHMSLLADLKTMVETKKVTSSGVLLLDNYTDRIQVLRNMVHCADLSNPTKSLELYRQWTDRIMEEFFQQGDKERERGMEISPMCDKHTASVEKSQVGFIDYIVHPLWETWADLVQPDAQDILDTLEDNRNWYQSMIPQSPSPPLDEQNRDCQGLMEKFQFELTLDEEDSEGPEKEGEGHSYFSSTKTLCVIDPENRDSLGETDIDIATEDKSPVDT
How it was run: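 Live HEK293 cells with a modified cyclic nucleotide-gated (CNG) channel report intracellular cAMP via membrane-potential dye fluorescence (ex 535/em 590 nm). Endogenous PDE-IV was targeted. Compounds were tested at up to 22.9 uM final; RO 20-1724 100 uM served as control.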

[9] = target: Guanine nucleotide-binding protein G(i) subunit alpha-1 (Homo sapiens) (UniProt P63096); experiment: qHTS Assay for Inhibitors of RGS12 GoLoco Motif Activity (Green Fluorophore) (AID 879; active = well fitted curve in the direction sought with a large enough effect; an effect the other way counts as inactive or inconclusive;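 also: negative values mean loss of peptide binding seen as reduced polarization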)
Chain of Guanine nucleotide-binding protein G(i) subunit alpha-1 (Homo sapiens) (P63096 whole entry, looked up): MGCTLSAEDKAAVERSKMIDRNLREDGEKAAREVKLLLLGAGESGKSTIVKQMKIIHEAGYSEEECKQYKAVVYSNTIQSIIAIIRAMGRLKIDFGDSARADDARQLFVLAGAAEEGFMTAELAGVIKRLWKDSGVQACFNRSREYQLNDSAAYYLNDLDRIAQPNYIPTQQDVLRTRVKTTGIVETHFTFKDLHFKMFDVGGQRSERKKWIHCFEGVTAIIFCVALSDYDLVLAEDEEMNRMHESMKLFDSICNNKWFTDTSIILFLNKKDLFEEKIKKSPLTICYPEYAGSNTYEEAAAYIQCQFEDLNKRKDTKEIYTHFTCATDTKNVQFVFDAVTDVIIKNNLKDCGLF
How it was run: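 A drop in FITC polarization marked displacement of the FITC-tagged RGS12 GoLoco peptide (10 nM) from Gαi1 (50 nM). Compounds were incubated 10 min at room temperature in Tris pH 7.5 buffer containing 150 mM NaCl, 0.1 mM GDP and 0.05% NP40; unlabeled peptide titration served as control.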

[10] = target: Pyruvate kinase (Leishmania mexicana) (UniProt Q27686); experiment: qHTS Validation Assay for Inhibitors of Leishmania Mexicana Pyruvate Kinase (AID 945; active = well fitted curve in the direction sought with a large enough effect; an effect the other way counts as inactive or inconclusive)
Chain of Pyruvate kinase (Leishmania mexicana) (Q27686 2-499 E452W): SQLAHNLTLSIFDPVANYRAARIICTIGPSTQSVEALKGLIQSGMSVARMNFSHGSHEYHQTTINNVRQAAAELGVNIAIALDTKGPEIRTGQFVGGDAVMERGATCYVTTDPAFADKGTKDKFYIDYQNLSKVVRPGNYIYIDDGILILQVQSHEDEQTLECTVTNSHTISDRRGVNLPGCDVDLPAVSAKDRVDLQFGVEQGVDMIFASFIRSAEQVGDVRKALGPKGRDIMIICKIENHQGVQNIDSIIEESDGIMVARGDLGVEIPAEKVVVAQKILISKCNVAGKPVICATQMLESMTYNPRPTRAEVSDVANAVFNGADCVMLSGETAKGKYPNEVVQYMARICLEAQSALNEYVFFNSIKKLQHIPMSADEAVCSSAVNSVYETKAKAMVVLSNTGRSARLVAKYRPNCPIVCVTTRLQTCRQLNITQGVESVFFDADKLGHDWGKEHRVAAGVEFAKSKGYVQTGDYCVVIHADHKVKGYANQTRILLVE
How it was run: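 qHTS eight-point titrations against 0.2 nM LmPYK (E451W) in imidazole buffer pH 7.2 with 0.5 mM PEP, 0.1 mM ADP; 1 h, room temperature. Readout: PKLight luminescence, normalized to neutral DMSO wells.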

[11] = target: Pyruvate kinase PKM (Homo sapiens) (UniProt P14618); experiment: qHTS Assay for Activators of Human Muscle Pyruvate Kinase (AID 954; active = well fitted curve in the direction sought with a large enough effect, not every such curve was filed as active)
Chain of Pyruvate kinase PKM (Homo sapiens) (P14618 whole entry, looked up): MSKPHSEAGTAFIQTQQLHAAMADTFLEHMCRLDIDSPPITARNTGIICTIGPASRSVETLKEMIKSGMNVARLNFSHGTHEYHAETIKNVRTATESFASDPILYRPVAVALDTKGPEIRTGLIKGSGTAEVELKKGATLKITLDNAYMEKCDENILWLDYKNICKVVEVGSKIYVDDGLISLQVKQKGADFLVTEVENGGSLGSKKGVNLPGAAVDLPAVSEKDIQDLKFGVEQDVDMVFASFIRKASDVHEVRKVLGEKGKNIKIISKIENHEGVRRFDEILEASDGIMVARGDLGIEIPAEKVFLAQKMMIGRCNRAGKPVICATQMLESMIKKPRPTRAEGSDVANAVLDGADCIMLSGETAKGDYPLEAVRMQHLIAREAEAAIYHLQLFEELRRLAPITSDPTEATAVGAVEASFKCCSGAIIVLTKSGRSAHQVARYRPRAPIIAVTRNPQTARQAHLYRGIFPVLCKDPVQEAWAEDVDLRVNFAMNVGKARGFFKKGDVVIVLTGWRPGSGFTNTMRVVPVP
How it was run: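 Screening used highly purified human pyruvate kinase M2 under submaximal activity, with PEP at its Km and ADP below Km. After an hour at room temperature, ATP was read by luciferase luminescence.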

[12] = target: Alpha-galactosidase A (Homo sapiens) (UniProt P06280); experiment: Counterscreen for Glucocerebrosidase Inhibitors: qHTS Assay for Human alpha-Galactosidase at pH 4.5 (AID 992; active = well fitted curve in the direction sought with a large enough effect; an effect the other way counts as inactive or inconclusive)
Chain of Alpha-galactosidase A (Homo sapiens) (P06280 whole entry, looked up): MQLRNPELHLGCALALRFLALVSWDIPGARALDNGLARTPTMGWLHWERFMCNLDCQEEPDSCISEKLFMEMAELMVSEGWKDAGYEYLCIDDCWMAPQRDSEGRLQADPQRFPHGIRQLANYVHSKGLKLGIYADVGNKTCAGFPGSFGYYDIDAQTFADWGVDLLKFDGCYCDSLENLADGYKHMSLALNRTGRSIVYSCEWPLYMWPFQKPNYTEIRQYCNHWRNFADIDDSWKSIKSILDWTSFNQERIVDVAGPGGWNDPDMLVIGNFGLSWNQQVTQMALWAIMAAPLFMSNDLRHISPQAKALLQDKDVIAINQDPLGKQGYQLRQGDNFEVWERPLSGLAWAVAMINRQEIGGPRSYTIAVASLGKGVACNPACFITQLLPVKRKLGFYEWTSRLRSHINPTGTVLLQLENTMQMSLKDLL
How it was run: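 Each compound is preincubated briefly with 2 nM enzyme before substrate addition (80 uM); plates then sit 20 min at ambient temperature, are quenched with 1M NaOH/1M glycine, and read fluorometrically.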

[13] = target: alpha-glucosidase (Oryza sativa, rice) (UniProt Q653V4); experiment: Counterscreen for Glucocerebrosidase Inhibitors: qHTS Assay for Rice alpha-Glucosidase at pH 5.0 (AID 997; active = well fitted curve in the direction sought with a large enough effect; an effect the other way counts as inactive or inconclusive)
How it was run: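 Endpoint fluorogenic assay at pH 5.0: compounds (0.7 nM to 77 uM) titrated against 4 nM rice enzyme and 400 uM 4-MU-alpha-glucoside for 20 min at room temperature; NaOH/glycine stop, read ex 365/em 440 nm, Hill-fitted AC50.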

[14] = qHTS Assay for Identification of Small Molecule Agonists for Thrombopoietin (TPO) Signaling Pathway (AID 917; active = well fitted curve in the direction sought with a large enough effect; an effect the other way counts as inactive or inconclusive)
How it was run: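 Quantitative HTS for pathway activators: compounds were pin-transferred onto IL-3-starved Ba/F3 cells expressing human TPO receptor, TPO was added at its EC50 (26 pM final), and after 24 hrs at 37 C reporter luciferase was measured.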

[15] = target: Muscarinic acetylcholine receptor M1 (Rattus norvegicus) (UniProt P08482); experiment: qHTS Assay for Antagonists of Acetylcholine Muscarinic M1 Receptor: Measurement of IP-One Response (AID 944; active = well fitted curve in the direction sought with a large enough effect; an effect the other way counts as inactive or inconclusive; also: nearly all actives have a fitted effect of over 75% in size)
How it was run: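 IP1 accumulation measured via TR-FRET between d2-IP1 and Eu-cryptate anti-IP1 antibody after carbachol (200 nM, EC80) stimulation for 30 min; rat M1-transfected CHO cells received compound 10 min before agonist.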

[16] = target: Cytochrome P450 2C9 (Homo sapiens) (UniProt P11712); experiment: qHTS Assay for Inhibitors and Substrates of Cytochrome P450 2C9 (AID 883; active = well fitted curve in the direction sought with a large enough effect; an effect the other way counts as inactive or inconclusive; also: nearly all actives have a fitted effect of over 60% in size)
Chain of Cytochrome P450 2C9 (Homo sapiens) (P11712 whole entry, looked up): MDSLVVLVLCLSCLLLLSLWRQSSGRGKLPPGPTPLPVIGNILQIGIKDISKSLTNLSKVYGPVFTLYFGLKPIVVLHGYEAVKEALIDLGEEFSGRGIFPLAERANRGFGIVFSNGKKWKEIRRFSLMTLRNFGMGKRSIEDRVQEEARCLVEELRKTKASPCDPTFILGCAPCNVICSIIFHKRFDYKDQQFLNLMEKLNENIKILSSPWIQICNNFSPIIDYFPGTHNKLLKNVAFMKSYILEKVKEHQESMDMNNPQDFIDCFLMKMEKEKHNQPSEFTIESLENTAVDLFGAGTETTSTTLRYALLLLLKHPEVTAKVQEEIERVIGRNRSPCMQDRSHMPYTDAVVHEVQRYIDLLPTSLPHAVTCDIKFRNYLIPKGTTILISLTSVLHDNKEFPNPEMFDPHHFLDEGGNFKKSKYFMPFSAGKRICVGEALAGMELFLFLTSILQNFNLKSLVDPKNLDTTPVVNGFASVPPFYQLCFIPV
How it was run: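 10nM CYP2C9 + 100uM Luciferin-H (=KM), 25mM KPO4; cpd 10 min 37C; NADPH regen, 60 min 37C; stop/detect with P450 Glo-Buffer 20 min; luminescence. Norm. to 57uM sulphaphenazole as full inhibition.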

[17] = target: Cytochrome P450 3A4 (Homo sapiens) (UniProt P08684); experiment: qHTS Assay for Activators of Cytochrome P450 3A4 (AID 885; active = well fitted curve in the direction sought with a large enough effect; an effect the other way counts as inactive or inconclusive; also: nearly all actives have a fitted effect of over 65% in size)
How it was run: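 Using 20nM recombinant human CYP3A4 in potassium phosphate (200mM), substrate Luciferin-PPXE at 25uM, luminescent luciferin detection followed a 60-min RT NADPH reaction; data scaled to 57 uM ketoconazole.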

[18] = target: Cytochrome P450 2D6 (Homo sapiens) (UniProt P10635); experiment: qHTS Assay for Inhibitors and Substrates of Cytochrome P450 2D6 (AID 891; active = well fitted curve in the direction sought with a large enough effect; an effect the other way counts as inactive or inconclusive;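 also: luciferin methyl ether substrate demethylated by CYP2D6 with NADPH regeneration; nearly all actives have a fitted effect of over 60% in size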)
How it was run: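 Luminescent read-out of luciferin formed by 5 nM human CYP2D6 demethylating 30 uM Luciferin-ME EGE (Km level) over 60 min at room temperature after NADPH regeneration addition. Data normalized to full inhibition by 1.43 uM quinidine.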

[19] = target: Cytochrome P450 2C19 (Homo sapiens) (UniProt P33261); experiment: qHTS Assay for Inhibitors and Substrates of Cytochrome P450 2C19 (AID 899; active = well fitted curve in the direction sought with a large enough effect; an effect the other way counts as inactive or inconclusive; also: nearly all actives have a fitted effect of over 60% in size)
Chain of Cytochrome P450 2C19 (Homo sapiens) (P33261 whole entry, looked up): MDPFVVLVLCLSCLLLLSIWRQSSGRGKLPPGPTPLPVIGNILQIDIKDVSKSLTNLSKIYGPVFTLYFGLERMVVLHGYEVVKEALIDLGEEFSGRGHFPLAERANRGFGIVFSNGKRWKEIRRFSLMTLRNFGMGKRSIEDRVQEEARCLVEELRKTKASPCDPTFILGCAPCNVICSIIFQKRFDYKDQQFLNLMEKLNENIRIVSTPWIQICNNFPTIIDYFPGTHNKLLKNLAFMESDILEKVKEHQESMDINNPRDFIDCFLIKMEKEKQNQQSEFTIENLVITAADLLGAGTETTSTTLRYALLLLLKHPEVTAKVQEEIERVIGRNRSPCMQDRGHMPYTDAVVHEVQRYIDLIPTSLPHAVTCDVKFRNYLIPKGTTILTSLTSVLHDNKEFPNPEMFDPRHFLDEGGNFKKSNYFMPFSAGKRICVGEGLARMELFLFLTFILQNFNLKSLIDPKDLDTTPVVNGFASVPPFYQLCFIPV
How it was run: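 Luminescent read-out of luciferin formed from Luciferin-H EGE (10uM, equal to KM). Enzyme 5nM in 50mM KPO4; compound added, 10 min at 37C, then NADPH regenerating system for 60 min at 37C. Full inhibition defined by 57uM ketoconazole.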

| SMILES | activity change, negative = inhibition [1] | Potency [2] | activity change, negative = inhibition [3] | activity, negative = inhibition [4] | Potency [5] [µM] | Potency [6] [µM] | Potency [7] | Potency [8] | outcome [9] | outcome [10] | outcome [11] | outcome [12] | Potency [13] | outcome [14] | Potency [15] | Potency [16] | Potency [17] | Potency [18] | Potency [19] |
| --- | --- | --- | --- | --- | --- | --- | --- | --- | --- | --- | --- | --- | --- | --- | --- | --- | --- | --- | --- |
| COc1ccc2c(c1)CCC1C2CC[C@]2(C)[C@H](NCCCCCCN3C(=O)C=CC3=O)CC[C@@H]12 (stereo not given in full) | -7.36% [at 38 µM] | inactive | 12.6% [at 38 µM] | 1% [at 38 µM] | > 46 | > 46 | inactive | inactive | inactive | inactive | inactive | inactive | inactive |  |  |  |  |  |  |
| O=C(O)CC[C@@H](NC(=O)c1ccccc1C(=O)O)C(=O)O | 10.1% [at 38 µM] | inactive | 6.53% [at 38 µM] | -11.8% [at 38 µM] | > 46 | > 46 | inactive | inactive | inactive | inactive | inactive | inactive | inactive | inactive | inactive |  |  |  |  |
| C[C@](O)(c1ccccc1)c1nccc2ccccc12 | -0.483% | inactive | 3.41% | -8.29% | > 46 | > 9.22 | inactive | inactive |  |  |  |  |  |  |  |  |  |  |  |
| COc1ccc(/C=C(\C#N)C(N)=O)c(OC)c1 | 2.38% | 1.58 µM (active) | 17.1% | 3.37% | > 46 | > 9.22 | inactive | inactive |  |  |  |  |  |  |  | inactive | inactive |  |  |
| CCNC(=O)[C@@H]1O[C@@H](n2cnc3c(NCc4ccccc4)ncnc32)[C@@H](O)[C@H]1O | -7.35% [at 38 µM] | inactive | 17% [at 38 µM] | -20.4% [at 38 µM] | > 46 | > 46 | inactive | inactive |  |  |  |  |  |  |  | inactive |  | inactive | inactive |
| CN(C)CCN(c1ccccn1)c1ccccn1 | 11.2% | inactive | 7.47% | 11.4% | > 46 | > 9.22 | inactive | inactive |  |  |  |  |  |  |  |  |  |  | inactive |
| CC[N+](C)(CC)CCN1C(=O)c2ccccc2S1(=O)=O | 7.73% | inactive | 6.78% | -3.07% | > 46 | > 9.22 | inactive | inactive |  |  |  |  |  |  |  |  |  |  | inactive |
